SMILES strings stand for the structures. Hit rate of the full screen: of about 310,000 compounds, about 14,000 (4.5%) showed an effect of 50% or more. The effect is printed as a negative number. Only a selection was taken, and strong results are over-represented in it overall.
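Also: peak tail current of the secondary pulse compared with the same well before compound.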

Chain of human ether-à-go-go-related gene (hERG) potassium channel (Q12809 whole entry, looked up): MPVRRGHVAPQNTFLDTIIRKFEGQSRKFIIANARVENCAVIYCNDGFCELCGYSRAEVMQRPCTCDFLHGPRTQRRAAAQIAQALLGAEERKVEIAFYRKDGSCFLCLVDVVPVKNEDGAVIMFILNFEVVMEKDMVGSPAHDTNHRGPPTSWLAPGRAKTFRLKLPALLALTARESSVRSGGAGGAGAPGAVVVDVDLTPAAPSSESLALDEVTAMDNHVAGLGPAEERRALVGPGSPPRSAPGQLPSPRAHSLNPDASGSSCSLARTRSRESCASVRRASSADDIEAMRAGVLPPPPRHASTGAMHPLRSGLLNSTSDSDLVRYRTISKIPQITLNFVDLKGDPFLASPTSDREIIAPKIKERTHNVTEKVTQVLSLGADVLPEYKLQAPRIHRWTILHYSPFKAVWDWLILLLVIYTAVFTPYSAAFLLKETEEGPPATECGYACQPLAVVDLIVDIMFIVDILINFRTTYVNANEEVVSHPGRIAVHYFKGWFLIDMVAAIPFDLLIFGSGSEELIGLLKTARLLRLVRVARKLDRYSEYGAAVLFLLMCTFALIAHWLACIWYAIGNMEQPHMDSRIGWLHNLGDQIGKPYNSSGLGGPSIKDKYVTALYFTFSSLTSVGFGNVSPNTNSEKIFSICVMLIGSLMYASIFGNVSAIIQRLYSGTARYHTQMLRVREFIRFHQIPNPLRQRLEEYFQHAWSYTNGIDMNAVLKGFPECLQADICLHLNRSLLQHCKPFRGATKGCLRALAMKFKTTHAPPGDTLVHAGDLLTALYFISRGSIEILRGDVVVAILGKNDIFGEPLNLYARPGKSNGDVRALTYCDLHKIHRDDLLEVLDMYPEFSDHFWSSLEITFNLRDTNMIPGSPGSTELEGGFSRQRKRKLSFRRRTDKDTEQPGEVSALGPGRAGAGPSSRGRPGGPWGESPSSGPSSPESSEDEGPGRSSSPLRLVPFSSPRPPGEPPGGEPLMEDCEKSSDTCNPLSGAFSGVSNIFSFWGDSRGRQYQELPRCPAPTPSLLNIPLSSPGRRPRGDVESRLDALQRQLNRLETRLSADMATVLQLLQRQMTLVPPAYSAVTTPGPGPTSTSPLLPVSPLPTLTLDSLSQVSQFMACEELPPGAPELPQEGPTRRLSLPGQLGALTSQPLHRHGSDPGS

This experiment has as its target human ether-à-go-go-related gene (hERG) potassium channel (human, UniProt Q12809). Nature of the experiment: primary screen, population patch clamp on CHO cells stably expressing hERG; higher = less effect of the substance.
With `Cc1cc(NC(=O)CSCC(=O)NCc2cccc(C(F)(F)F)c2)no1`, the “hERG current change (%, negative = inhibition) at 10uM” value stood at -18.7%.

For `O=C(C[N+]1(CC#Cc2ccccc2)CCOCC1)c1ccccc1.[Br-]`, the “hERG current change (%, negative = inhibition) at 10uM” value is given as 35.8%.

`Cc1ccccc1C(=O)NC1CC2CCCC(C1)N2Cc1ccccc1` (stereo not drawn): the “hERG current change (%, negative = inhibition) at 10uM” value is listed as -25%.

With `COc1cc(OC)cc(C(=O)N2CCN(C3CCCCC3)CC2)c1.O=C(O)C(=O)O`, the “hERG current change (%, negative = inhibition) at 10uM” value is recorded as -23.4%.

As for `Cc1ccc(S(=O)(=O)N2CCCC2CNC(=O)c2ccc(F)c(F)c2)cc1` (stereo not drawn), the “hERG current change (%, negative = inhibition) at 10uM” value is -52.5%.

Turning to `COCCNc1oc(-c2cccs2)nc1S(=O)(=O)c1ccc(C)cc1`, the “hERG current change (%, negative = inhibition) at 10uM” value came to -26.4%.

For the compound `O=C(CSc1ccccc1)Nc1ccc(N2CCOCC2)c(F)c1`, the “hERG current change (%, negative = inhibition) at 10uM” value is listed as 11.8%.

Take `CCc1ccc(OCCOCC(O)CN2CCN(Cc3ccc(Cl)cc3)CC2)cc1.Cl` (stereo not drawn): the “hERG current change (%, negative = inhibition) at 10uM” value was -73.5%.

With `CC1CCN(CCCNC(=O)c2ccc3c(=O)n(Cc4ccc(Cl)cc4)c(=S)[nH]c3c2)CC1`, the “hERG current change (%, negative = inhibition) at 10uM” value was -68.4%.

On to `CC1(C)Cc2c(C#N)c(N3CCOCC3)nc(-c3ccccc3)c2CO1`, for which the “hERG current change (%, negative = inhibition) at 10uM” value was -12.1%.

`COc1ccc(-n2c(=O)[nH]c3cc(C(=O)NCCc4ccc(OC)c(OC)c4)ccc3c2=O)c(OC)c1`: the “hERG current change (%, negative = inhibition) at 10uM” value stood at 18.5%.

As for `Cc1cc(NC(=O)CN2CCCC(C)C2)no1.O=C(O)C(=O)O` (stereo not drawn), the “hERG current change (%, negative = inhibition) at 10uM” value came to 10.7%.

`CCOC(=O)CSc1nc2ccccc2c(=O)n1CC1CCCO1` (stereo not drawn): the “hERG current change (%, negative = inhibition) at 10uM” value is reported as -6.58%.

Consider `COCCN(C(=O)CSc1nc2ccc(Cl)cc2[nH]1)c1c(N)n(Cc2ccccc2)c(=O)[nH]c1=O`, for which the “hERG current change (%, negative = inhibition) at 10uM” value was -7.02%.

Consider `O=c1[nH]c2ccc(Cl)cc2c(-c2ccccc2)c1N1CCN(CCO)CC1`, for which the “hERG current change (%, negative = inhibition) at 10uM” value is reported as -64.6%.

On to `O=C(CCC(=O)NC1CCN(Cc2ccccc2)CC1)NCc1ccco1`, for which the “hERG current change (%, negative = inhibition) at 10uM” value worked out at -1.88%.

For the compound `COc1cc(NC(=O)C/C(C)=N/NC(=O)C(=O)NC2CCCCC2)c(OC)cc1Cl`, the “hERG current change (%, negative = inhibition) at 10uM” value is -91.2%.

Turning to `CC(=O)N1c2ccc(N=Cc3cc(Br)cc(Br)c3O)cc2CC1C` (stereo not drawn), the “hERG current change (%, negative = inhibition) at 10uM” value came out at 2.6%.

For `CC(Oc1ccc(Cl)cc1Cl)C(=O)OCC(=O)c1c(N)n(C)c(=O)n(C)c1=O` (stereo not drawn), the “hERG current change (%, negative = inhibition) at 10uM” value was -71.2%.

Regarding `CCN(CC)C(=O)CC(c1ccc(N(C)C)cc1)c1c(O)cc(OC)cc1OC` (stereo not drawn), the “hERG current change (%, negative = inhibition) at 10uM” value is reported as 18.7%.

Consider `CC(C)Cn1c(CCCNC(=O)c2ccc(F)cc2)nc2ccccc21`, for which the “hERG current change (%, negative = inhibition) at 10uM” value is on record as -50.3%.

For `CCN(CC)S(=O)(=O)c1ccc(Cl)c(NC(=O)COC(=O)c2ccc(O)cc2)c1`, the “hERG current change (%, negative = inhibition) at 10uM” value is -21.4%.

On to `COC(=O)NCC(c1cccnc1)N1CCN(c2ccccc2)CC1` (stereo not drawn), for which the “hERG current change (%, negative = inhibition) at 10uM” value is listed as -13.3%.

For the compound `N#CCCn1cc(C(=O)Nc2ccc(F)cc2)c(-c2ccc([N+](=O)[O-])cc2)n1`, the “hERG current change (%, negative = inhibition) at 10uM” value was -57.1%.

Consider `COc1ccc(NC(=O)c2cccc(Cn3cc(Br)c([N+](=O)[O-])n3)c2)c(C)c1`, for which the “hERG current change (%, negative = inhibition) at 10uM” value is -72%.

Turning to `COc1ccc(N2CCN(c3ccnc4cc(Cl)ccc34)CC2)cc1`, the “hERG current change (%, negative = inhibition) at 10uM” value was -36.5%.

On to `COc1cccc(N2CCN(C3C4CC5CC(C4)CC3C5)CC2)c1` (stereo not drawn), for which the “hERG current change (%, negative = inhibition) at 10uM” value is reported as 2.54%.

For `CCOc1ccc(CCNC(=O)c2cccc(C#N)c2)cc1OCC`, the “hERG current change (%, negative = inhibition) at 10uM” value was -6.55%.

As for `COc1cc(OC)cc(C(=O)NC(C(=O)Nc2ccc3c(c2)CCC3)C(C)C)c1` (stereo not drawn), the “hERG current change (%, negative = inhibition) at 10uM” value is -1.96%.

`Cc1noc(C)c1COC(=O)[C@@H](NC(=O)c1ccccc1Cl)C(C)C`: the “hERG current change (%, negative = inhibition) at 10uM” value stood at 5.09%.

As to `CCOC(=O)C1CCN(c2cc(C)nc3ccc(OC)cc23)CC1`, the “hERG current change (%, negative = inhibition) at 10uM” value is listed as -73.8%.

On to `CCOC(=O)c1cn2nc(Oc3ccc(C#N)cc3)ccc2n1`, for which the “hERG current change (%, negative = inhibition) at 10uM” value is reported as -54.1%.

`N#Cc1ccsc1NC(=O)C1CCN(S(=O)(=O)c2cccs2)CC1`: the “hERG current change (%, negative = inhibition) at 10uM” value is listed as -20.2%.

For the compound `O=C(COC(=O)COc1ccccc1[N+](=O)[O-])Nc1ccccc1Br`, the “hERG current change (%, negative = inhibition) at 10uM” value was 3.82%.

Regarding `Nc1ccc2c(c1)ncn2CCCn1cnc2cc(N)ccc21`, the “hERG current change (%, negative = inhibition) at 10uM” value is recorded as -14.7%.

Consider `CCn1c(CSc2nc3ccccc3s2)nnc1SCC(=O)c1ccc(O)cc1O`, for which the “hERG current change (%, negative = inhibition) at 10uM” value was 12.2%.

Take `CCN(CC)CC(=O)Nc1ccc(-c2nc3cc(NC(=O)CN(CC)CC)ccc3o2)cc1`: the “hERG current change (%, negative = inhibition) at 10uM” value was -18.1%.

On to `O=S(=O)(NCc1cccnc1)c1ccc(Cl)c(Cl)c1`, for which the “hERG current change (%, negative = inhibition) at 10uM” value was -10.9%.

For the compound `Cc1cc(N2CCN(C(=O)/C=C/C(=O)O)CC2)c2ccccc2n1`, the “hERG current change (%, negative = inhibition) at 10uM” value was determined as 32.4%.

Take `N#Cc1ccc(CSc2nnc(-c3c[nH]c4ccccc34)n2-c2ccccc2)cc1`: the “hERG current change (%, negative = inhibition) at 10uM” value was found to be 5.38%.

For `N#Cc1cccc(S(=O)(=O)N2CCN(c3ccnc4cc(Cl)ccc34)CC2)c1`, the “hERG current change (%, negative = inhibition) at 10uM” value is -70.7%.

As for `COc1ccc(CNC(=O)CN2CCN(c3ccccc3O)CC2)cc1OC`, the “hERG current change (%, negative = inhibition) at 10uM” value came out at 12.6%.

`O=C(c1ccco1)N1CCN(c2ncnc3c(-c4ccc(Cl)cc4)nsc23)CC1`: the “hERG current change (%, negative = inhibition) at 10uM” value is listed as 4.82%.

Turning to `CSc1nc(NCc2ccco2)c2ccccc2n1`, the “hERG current change (%, negative = inhibition) at 10uM” value is on record as 2.5%.

As for `Cc1ccc2cc(CN(C)S(C)(=O)=O)c(=O)[nH]c2c1`, the “hERG current change (%, negative = inhibition) at 10uM” value is 26.9%.

With `COc1ccc(C)cc1NC(=O)CN1CCN(S(=O)(=O)c2ccc(Br)cc2)CC1`, the “hERG current change (%, negative = inhibition) at 10uM” value is -30.5%.

With `O=[N+]([O-])c1ccccc1/C=C/CN1CCCCC1CO` (stereo not drawn), the “hERG current change (%, negative = inhibition) at 10uM” value is on record as 5.49%.

`COc1ccc(OC)c(S(=O)(=O)N2CCC(C(=O)N3CCCC3)CC2)c1`: the “hERG current change (%, negative = inhibition) at 10uM” value is recorded as 7.71%.

With `COc1ccc(Cl)cc1N(CC(=O)N1CCN(Cc2ccccc2)CC1)S(C)(=O)=O`, the “hERG current change (%, negative = inhibition) at 10uM” value is listed as -7.28%.

For `COC(=O)NNC(=O)C1CCC(C)CC1` (stereo not drawn), the “hERG current change (%, negative = inhibition) at 10uM” value is recorded as -27.2%.

`O=C(Cn1c(N2CCN(c3ccccc3)CC2)nc2ccccc21)c1ccccc1`: the “hERG current change (%, negative = inhibition) at 10uM” value is -16.1%.

In the case of `Cc1ccc(C)c(N2CCN(C(=O)C3CCN(S(=O)(=O)c4cccc5nsnc45)CC3)CC2)c1`, the “hERG current change (%, negative = inhibition) at 10uM” value is -8.49%.

With `Cc1ccc(CCNC(=O)c2nc(CS(=O)(=O)c3ccc(Cl)cc3)no2)cc1`, the “hERG current change (%, negative = inhibition) at 10uM” value is on record as 31.6%.

As to `CCOC(=O)c1cnc2c(cnn2C)c1Oc1ccc(OC)cc1`, the “hERG current change (%, negative = inhibition) at 10uM” value is given as -43%.

Values taken from PMC4336329 (PLoS ONE, 2015).
